# Laboratory results taken from article PMC4552634, “A New Set of Chemical Starting Points with Plasmodium falciparum Transmission-Blocking Potential for Antimalarial Drug Discovery” (PLoS ONE, 2015).
# Hit rate of the full screen: of about 13,000 compounds, about 3,200 (25%) showed an effect of 50% or more. This is one part of the list.
# System: P. falciparum stage V gametocytes
# Parameters: BacTiter-Glo ATP luminescence viability of purified stage V gametocytes in 384-well plates, per cent inhibition versus DMSO
# Conditions: 48 h, 5 µM; inhibitor
row,SMILES,% Inhibition
1,CS(=O)(=O)NCCCNCc1ccc(-c2ccc(-c3nc4cc(C(F)(F)F)ccc4[nH]3)cc2)cc1.O=C(O)C(F)(F)F [TCMDC-133080],-31.8%
2,CCCN(CCC)S(=O)(=O)c1ccc(C(=O)N2CCC(C(=O)OCC)CC2)cc1 [TCMDC-139301],16.88%
3,N=C(N)c1ccc(NN=Cc2ccc(Oc3ccc(C(=N)N)cc3)cc2)cc1 [TCMDC-137493],43.38%
4,CC1(C)N=C(N)N=C(N)N1c1ccc(Oc2ccc(Cl)cc2)c(Cl)c1 [TCMDC-123522],76.9%
5,CCOc1ccc(N2C(N)=NC(N)=NC2(C)C)cc1 [TCMDC-124280],3.734%
6,CCOc1cc(C(=O)Nc2ccccc2N2CCN(S(C)(=O)=O)CC2)cc(OCC)c1OCC [TCMDC-124994],1.091%
7,Cc1cc(C(=O)Nc2nc(-c3ccccn3)nc3ccsc23)no1 [TCMDC-135243],58.63%
8,O=C(NC1CCN(Cc2ccccc2)CC1)c1cc(C(=O)NC2CCN(Cc3ccccc3)CC2)cc(C(=O)NC2CCN(Cc3ccccc3)CC2)c1 [TCMDC-124568],67.11%
9,CC(CN(C)C)C(=O)Nc1cccc(-c2ccc(-c3nc4ccccc4[nH]3)cc2)c1 (centres unmarked) [TCMDC-137107],-47.86%
10,O=C(N[C@@H](Cc1ccccc1)C(=O)NC1CCCc2ccccc21)c1ccc(O)c(-c2ccc(Cl)c(Cl)c2)c1 (some centres unmarked) [TCMDC-140868],35.62%
11,Cc1cnc(C(=O)Nc2cccc(-c3cccc(-c4nc5ccc(F)cc5[nH]4)c3)c2)cn1 [TCMDC-137027],68.21%
12,Cc1ccc2[nH]c(-c3ccccc3N)cc2c1 [TCMDC-131289],-61.86%
13,O=[N+]([O-])c1ccc(NC(=NCCOc2ccccc2)Nc2ccccc2Br)c(O)c1 [TCMDC-139982],18.66%
14,CC(=O)Nc1ccccc1OCc1cc2cc(C(=O)N3CCC(N4C(=O)OCc5ccccc54)CC3)ccc2o1 [TCMDC-138453],6.686%
15,COc1cccc(C(=O)C2CC2CN(C)CC(O)c2cc(C)c(OC)cc2C)c1 (centres unmarked) [TCMDC-136802],18.93%
16,Cc1ccc2nc(C)n(C3CCN(C(=O)C4(c5ccccc5)CC4)CC3)c2c1 [TCMDC-124796],44.07%
17,O=C1C(=Cc2cc(Cc3ccccc3)ccc2O)SC(=S)N1Cc1ccccc1 [TCMDC-124107],17.72%
18,CC[C@H]1CN2CC[C@@H]1C[C@H]2[C@H](O)c1cc(N2CCC(O)(c3ccc(Cl)cc3)CC2)nc2ccc(OC)cc12 [TCMDC-141439],74.49%
19,Cc1nc(-c2ccc(-c3ccc(C(=O)Nc4ccc5c(c4)C4(CCNCC4)CO5)cc3)c(C)c2)no1 [TCMDC-138993],45.43%
20,Clc1ccc(-c2ncc(-c3ccncc3)[nH]2)cc1Cl [TCMDC-135775],-31.04%
21,COc1ccc(CNCc2cccc(-c3ccc(-c4nc5ccc(C(F)(F)F)cc5[nH]4)cc3)c2)cc1 [TCMDC-132723],-32.29%
22,CC(=O)Nc1ccc(C(=O)NC2CCN(c3ccnc4cc(Cl)ccc34)C2)cc1 (stereo not drawn) [TCMDC-133650],-2.707%
23,Cc1cccc2[nH]c(-c3cccc(-c4cccc(NC(=O)Nc5ccc(Cl)cc5)c4)c3)nc12 [TCMDC-133179],-25.81%
24,Oc1ccccc1CNCC12CC3CC(CC(C3)C1)C2 [TCMDC-125554],-22.39%

row,SMILES,% Inhibition
1,c1cc(CN2CCN(c3ccncc3)CC2)cc(-c2ccc(-c3nc4ccccc4[nH]3)cc2)c1 [TCMDC-132921],36.65%
2,Cc1cc(C)cc(N2C(N)=NC(N)=NC2(C)C)c1 [TCMDC-137927],10.77%
3,O=C(CCc1ccco1)NC1CCN(CC2(c3ccc(Cl)cc3)CCC2)CC1 [TCMDC-124834],42.25%
4,O=c1cc(NCCCNCc2cc(C(F)(F)F)ccc2F)[nH]c2ccccc12 [TCMDC-139423],-83.26%
5,CCCc1cc(Cc2cnc(N)nc2N)cc(CCC)c1OCCCCC(=O)OC [TCMDC-137290],-38.14%
6,Cc1nc(Cl)c2c(-c3ccccc3)csc2n1 [TCMDC-125437],-3.595%
7,O=c1cc(N2CCCNCC2)c(Cl)nn1Cc1ccc(NS(=O)(=O)c2ccc(Oc3ccccc3)cc2)cc1 [TCMDC-141692],2.781%
8,COc1ccc(-c2cncc3ccc(C(=O)NCc4ccncc4)nc23)cc1 [TCMDC-125411],51.25%
9,COc1cc(NCC(O)CNc2cc(Cl)nc3ccccc23)nc2ccccc12 (stereo not drawn) [TCMDC-139359],31.96%
10,COc1cccc(CN(C(=O)Nc2ccccc2F)[C@H]2C[C@H]3C(=O)Nc4cc(F)ccc4C(=O)N3C2)c1 [TCMDC-134304],17.59%
11,O=C(Nc1cccc(CN2CCCN(CC3CCCCC3)CC2)c1)c1cc2ccccc2s1 [TCMDC-141863],-96.88%
12,Cc1ccc(C)c(Cn2ccc3nc(N)nc(N)c32)c1 [TCMDC-137330],9.396%
13,Nc1c2c(nc3ccc(NC(=O)c4ccccc4)cc13)CCCC2 [TCMDC-139043],28.63%
14,COc1cc2ccccc2c(OC)c1CCNCCCCNCCc1c(OC)cc2ccccc2c1OC [TCMDC-137842],116.9%
15,CCC(C)NC(=O)CN1CN(c2ccccc2)C2(CCN(C(=O)c3ccc4ccccc4c3)CC2)C1=O (centres unmarked) [TCMDC-125174],-36.87%
16,CC(C)(C)c1ccc(CNC(=O)COc2ccc(-c3nnc(-c4cccc([N+](=O)[O-])c4)o3)cc2[N+](=O)[O-])cc1 [TCMDC-134986],-5.433%
17,CC(=O)c1ccc(Nc2c(C(N)=O)cnc3cc(-c4c(C)noc4C)ccc23)cc1 [TCMDC-136058],-8.163%
18,O=C(COC(=O)c1cccc(S(=O)(=O)N2CCc3ccccc32)c1)NNC(=O)c1cccs1 [TCMDC-124334],26.4%
19,CCNc1cc(C)nc(Nc2ccc(NC(=O)c3ccccc3Cl)cc2)n1 [TCMDC-124986],-9.535%
20,COc1cc(NC(=O)N2CCOC(CCN3CCC(c4ccccc4)CC3)(c3ccc(Cl)c(Cl)c3)C2)cc(OC)c1OC (stereo not drawn) [TCMDC-135349],-27.1%
21,CCC(NCc1ccc(-c2cncc(C(=O)NCC(C)C)c2)cc1)c1ccccc1 (centres unmarked) [TCMDC-134237],15.84%
22,Cc1ccc(C(=O)c2oc3ccc4c(C)cc(=O)oc4c3c2C)cc1 [TCMDC-125583],-7.355%
23,COc1ccc2nc3cc(Cl)ccc3c(NCCCN3CCNCC3)c2c1 [TCMDC-137580],104.3%
24,Oc1[nH]c2ccccc2c1N=NC(=S)N1CCOCC1 [TCMDC-124263],29.38%

row,SMILES,% Inhibition
1,O=C(/C=C/c1ccc(Cl)c(Cl)c1)NCC1CCN(Cc2ccc(O)cc2)CC1 [TCMDC-141740],34.51%
2,CCC(C)Oc1ccc2nc(N)nc(N)c2c1Cl (stereo not drawn) [TCMDC-137760],3.28%
3,CC1(C)N=C(N)N=C(N)N1OCCCCON1C(N)=NC(N)=NC1(C)C [TCMDC-131630],2.586%
4,CNCc1cccc2[nH]c(-c3ccc(Cc4cc(Cl)ccc4OCC(C)C)o3)nc12 [TCMDC-137044],60.59%
5,CC(=O)Nc1nc(-c2ccccc2)[nH]c1C(N)=O [TCMDC-131311],-1.405%
6,N#Cc1cccc(C(=O)Nc2ccc(-c3ccc(CN4CCCC4)cc3)cc2)c1 [TCMDC-132596],64.33%
7,CCN(CC)CCN(Cc1ccc(-c2ccc(C(F)(F)F)cc2)cc1)C(=O)CN1C(CCc2cccc(F)c2F)=NS(=O)(=O)c2ccccc21 [TCMDC-141806],67.96%
8,COc1cccc(CNC[C@@H](O)[C@H](Cc2ccccc2)NC(=O)c2cc(C3CCCC3)cc(N3CCCCS3(=O)=O)c2)c1 [TCMDC-134523],42.74%
9,O=C(CCn1cncn1)N1CCCC(c2[nH]c3ccccc3c2-c2ccncc2)C1 (centres unmarked) [TCMDC-125377],-42.34%
10,CC(=O)C=C1CC(=O)N(C[C@@H](O)[C@H]2O[C@@H]3OC(C)(C)O[C@@H]3[C@H]2O)c2ccccc2N1 [TCMDC-138271],11.95%
11,CC(C)CC(=O)N1CCNC[C@@H]1C(=O)NCCSCc1c(F)cccc1Cl [TCMDC-141243],-23.04%
12,NC(N)=NC(=O)Nc1cc(Cl)c(Br)c(Cl)c1 [TCMDC-137507],-11.69%
13,CN1CCc2ccc(NC(=O)Nc3cccc([N+](=O)[O-])c3)cc2C1 [TCMDC-139120],-5.165%
14,O=C(NCc1ccccc1)c1ncn(CCCN2CCC(N3CCCC3)CC2)c1-c1ccc(Cl)c(Cl)c1 [TCMDC-135228],91.41%
15,NC(=O)c1ccc(NCC(=O)Nc2cccc(-c3cccc(-c4nc5ccc(F)cc5[nH]4)c3)c2)cc1 [TCMDC-132163],90.29%
16,COc1ccc2ccccc2c1CCCCN1CCN(CC(c2ccc(F)cc2)N2CCC(N3CCCC3)CC2)CC1 (stereo not drawn) [TCMDC-135866],9.799%
17,COc1ccc(C(=O)NC(c2ccc(Cl)cc2Cl)c2cc(Cl)c3cccnc3c2O)cc1 (centres unmarked) [TCMDC-125549],15.16%
18,COc1cc(OC)c2c(C)cc(NCCCN3CCOCC3)nc2c1 [TCMDC-125775],-9.297%
19,Cc1ccc(S(=O)(=O)n2nccc2-c2c(-c3ccc(Cl)cc3)noc2C)cc1 [TCMDC-124500],65.37%
20,Cn1c(O)c(N=NC(=S)N2CCOCC2)c2ccccc21 [TCMDC-138076],88.31%
21,Cc1cc(N(C)CCCN(C)C)nc(Nc2ccc(Cl)cc2)n1 [TCMDC-136887],28.42%
22,CN(C)c1ccc(-c2csc(C(=O)NC3CCCCN(Cc4ccc(C(C)(C)C)cc4)C3)c2)cc1 (centres unmarked) [TCMDC-134470],63.14%
23,O=C(Nc1cccc(CN2CCCN(Cc3ccc4c(c3)OCO4)CC2)c1)c1ccc(-c2ccccc2)cc1 [TCMDC-134593],-55.86%
